rCAG binder = r(CAG) repeat RNA binding; TO-PRO-1 dye displacement fluorescence; 1.3% of 370,000 active; inhibition, % at 3 µM;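 active = inhibition above the plate cutoff, the mean of all test compounds on that plate plus 3 SD, cut at about 35% in these data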;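 also: higher means more dye released from RNA so lower well fluorescence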
NR3A LBD binder = modulators (binders) of human NR3A ligand-binding domain; NR3A LBD differential scanning fluorimetry, Tm shift; 0% = protein alone, 100% = glycine-bound protein; Tm shift relative to glycine control, % at 25 µM; 2.5% of 340,000 active; AID 1259313;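 active = melting temperature shift of at least 10% of the positive control shift, at one fixed dose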
AHR act = human AHR activation; AHR-responsive luciferase reporter cells, luminescence; activation, % at 5 µM; 2.5% of 320,000 active; in the data active = activation above about 47%
ADAM17 inh = inhibitors of human ADAM17; P78536; recombinant ADAM17, EDANS/DABCYL FRET peptide cleavage; inhibition, % at 6.95 µM; 0.83% of 370,000 active;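 active = inhibition above the mean of compounds lying between control limits plus 3 SD, set per campaign, cut at about 8.5% in these data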
Target sequence (P78536 215-824 limits assumed): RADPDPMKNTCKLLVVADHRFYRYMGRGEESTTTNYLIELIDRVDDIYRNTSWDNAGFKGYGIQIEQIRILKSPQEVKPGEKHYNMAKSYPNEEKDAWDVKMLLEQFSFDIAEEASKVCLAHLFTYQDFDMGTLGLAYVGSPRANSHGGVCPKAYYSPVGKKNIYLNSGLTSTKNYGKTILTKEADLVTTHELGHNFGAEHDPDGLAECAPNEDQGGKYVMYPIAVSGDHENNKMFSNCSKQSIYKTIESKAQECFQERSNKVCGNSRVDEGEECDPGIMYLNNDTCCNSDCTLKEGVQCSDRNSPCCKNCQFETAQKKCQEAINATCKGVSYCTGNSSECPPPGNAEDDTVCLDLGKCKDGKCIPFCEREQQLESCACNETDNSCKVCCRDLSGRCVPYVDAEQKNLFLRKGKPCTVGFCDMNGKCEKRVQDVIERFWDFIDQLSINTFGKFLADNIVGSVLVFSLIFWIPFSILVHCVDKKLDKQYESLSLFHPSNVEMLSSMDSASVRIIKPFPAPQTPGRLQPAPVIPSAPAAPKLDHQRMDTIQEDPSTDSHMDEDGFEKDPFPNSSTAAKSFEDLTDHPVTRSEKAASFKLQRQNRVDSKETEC
proKLK7 act = activates the human kallikrein-7 zymogen; P49862; purified proKLK7, EDANS-DABCYL substrate fluorescence; 100% is mature enzyme control, 0% vehicle; activation, % at 7 µM; 0.9% of 370,000 active;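 active = activation above the mean of all tested compounds plus 3 SD, computed per campaign excluding outliers beyond control limits, cut at about 13% in these data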
ADAM10 inh = inhibitors of human ADAM10. O14672. recombinant ADAM10, EDANS/DABCYL FRET peptide cleavage, 3 h. inhibition, % at 7 µM. 0.62% of 370,000 active;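 active = inhibition above a per-campaign cutoff equal to the mean of compounds falling between control-based bounds plus 3 SD, cut at about 20% in these data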
Large screens that a line does not name were inactive. Most compounds without a hit are left out; they make up all but 7% or so of the library.

Cc1ccc(/C=N/Nc2ccccn2)s1	AHR act 48.5
CCCCCn1c(CN(C)Cc2ccccc2)nc2c1c(=O)n(C)c(=O)n2C	none (no result: AHR act)
COC(=O)[C@]12C[C@H](CC(=O)NCCCN3CCCC3=O)C(=O)N(Cc3ccc(Cl)cc3Cl)C1=C[C@H](C(C)C)O[C@@H]2C1CC1	none (no result: NR3A LBD binder, AHR act)
COc1cccc(C(C)(O)c2nc(-c3cnn(C)c3)cs2)c1 (stereo not drawn)	none (no result: NR3A LBD binder, AHR act)
CCOC(=O)c1[nH]c2cc3c(cc2c1NC(=O)CN1CCCC1)OCO3	AHR act 58
Nc1nc2ccccc2n1/N=C/c1ccc(-c2ccccc2)o1	NR3A LBD binder 30
O=C(O)C1CCCN1C(=O)c1cccc(Cl)c1 (stereo not drawn)	none (no result: NR3A LBD binder, AHR act)
Cc1ccc(NC(=O)C2CCN(c3ncccn3)CC2)cc1C	none (no result: NR3A LBD binder, AHR act)
N#CCCN/N=C(/Cc1nc2ccccc2[nH]1)c1ccc(Cl)cc1	AHR act 48 (no result: rCAG binder, NR3A LBD binder, ADAM17 inh, proKLK7 act, ADAM10 inh)
COCCNC(=O)C(=O)NCC1OCCN1S(=O)(=O)c1ccc2c(c1)OCCO2 (stereo not drawn)	none
Cc1nn(-c2ccccc2)c2[nH]c(=O)cc(C(F)(F)F)c12	none
Cc1ccc(-c2nc3ccccc3[nH]2)s1	AHR act 54.9
O=C1C(Cl)=C(N2CCN(c3ccccc3[N+](=O)[O-])CC2)C(=O)c2ccccc21	AHR act 71
COc1cc(NC(=O)c2ccc(OC)c([N+](=O)[O-])c2)ccc1NC(=O)c1ccco1	NR3A LBD binder 17, AHR act 50
CNC(=O)c1cc(Nc2nnc(C)c3ccccc23)ccc1OC	AHR act 59
Cc1nc(C(F)(F)F)ccc1C(=O)N1CCCC(C)(C(=O)O)C1 (stereo not drawn)	none (no result: NR3A LBD binder, AHR act)
CCc1c(C)sc(NC(=S)Nc2cccnc2)c1C(=O)OC	AHR act 76
CCOC(=O)c1ccc(S(=O)(=O)NNC(=O)Cc2csc(C)n2)cc1	none
COC(=O)c1cc(NC(=O)CSc2nncn2C)cc(C(=O)OC)c1	NR3A LBD binder 11
O=C(CNC(=O)c1cccc(Br)c1)N/N=C/c1cc(Br)cc(Br)c1O	NR3A LBD binder 17.1
COC(=O)c1ccc(NC(=O)CSc2nc3[nH]ncc3c(=O)[nH]2)cc1	NR3A LBD binder 14
Cc1ccnc(NCc2ccc(Br)cc2)c1	none
Cn1c(C(=O)NCc2ccco2)cc2c(=O)[nH]c3ccccc3c21	NR3A LBD binder 24
COc1ccc(C(=O)NC(=S)NCc2cccnc2)cc1Br	AHR act 51
O=C1Cc2ccccc2C(c2ccc(Br)cc2)N1 (stereo not drawn)	none
CC1(C(=O)NS(=O)(=O)c2cccc(F)c2)CCN1C(=O)CC1CCCC1 (stereo not drawn)	none (no result: NR3A LBD binder, AHR act)
Cc1cccc(C)c1OCc1cc(C(=O)N2CCN3CCCC3C2)no1 (stereo not drawn)	NR3A LBD binder 12.6 (no result: AHR act)
COC(=O)[C@]12C[C@H](CC(=O)NCCCN3CCCC3=O)C(=O)N(Cc3ccc4c(c3)OCO4)C1=C[C@H](COCc1ccccc1)O[C@@H]2C	none (no result: NR3A LBD binder, AHR act)
Cc1cccn2c(=O)c(C=O)c(N3CCCCC3)nc12	none
Cc1ccc(NC(=O)C2=C(c3ccccc3)S(=O)(=O)CCS2(=O)=O)cc1	NR3A LBD binder 14
CCOC(=O)N1CCC(N2CC34C=CC(O3)C(C(=O)Nc3ccc(C)cc3)C4C2=O)CC1 (stereo not drawn)	AHR act 77.2
Cc1cccc(-c2cc3nc4c(c(N5CCC6(CC5)OCCO6)n3n2)CCCC4)c1	NR3A LBD binder 15
Cc1nn(-c2cccc(C(F)(F)F)c2)c(=O)c2ccccc12	AHR act 50
O=C(CC(=O)c1ccccc1)Nc1ccc([N+](=O)[O-])cc1	NR3A LBD binder 20 (no result: AHR act)
C/C(=N\Nc1cc(Cl)nc(C)n1)c1ccccc1	none
Cc1ccc2scc(CN3CCCC3)c2c1	none
Brc1ccc(-c2csc(N3CCC(c4nn[nH]n4)CC3)n2)cc1	none (no result: rCAG binder, NR3A LBD binder, AHR act, proKLK7 act)
COC(=O)[C@]12C[C@H](CC(=O)NCc3ccc(OC)c(OC)c3)C(=O)N(CCC3=CCCCC3)C1=C[C@H](C1CCCC1)O[C@@H]2C	none (no result: NR3A LBD binder, AHR act)
O=C(CSCc1nc2c(nnn2Cc2ccc(F)cc2)c(=O)[nH]1)Nc1cccc(C(F)(F)F)c1	none
O=C(/C(=C/c1ccc(Cl)cc1)c1nc2ccccc2[nH]1)c1ccccc1	NR3A LBD binder 26
CC1(C)CC1C(=O)Nc1ccc([N+](=O)[O-])cc1Br (stereo not drawn)	NR3A LBD binder 11.9
Cc1nc2ccc(NC(=O)c3c(Cl)cccc3Cl)cc2c(=O)[nH]1	none (no result: NR3A LBD binder, AHR act)
CC(C)n1c(O)c(N=NC(=O)C2COc3ccccc3O2)c2ccccc21 (stereo not drawn)	AHR act 58
COc1ccc(OC)c(NC(=O)Nc2c(O)ccc3ccccc23)c1	AHR act 62.7
COC(=O)[C@]12C[C@H](CC(=O)NCCCCc3ccccc3)C(=O)N(Cc3ccc(Cl)cc3Cl)C1=C[C@H](C(C)(C)C)O[C@@H]2C	none (no result: NR3A LBD binder, AHR act)
O=C1CC(c2ccc(S(=O)(=O)NC3CC3)cc2)CN1 (stereo not drawn)	none
C=CCn1c(Cc2cccs2)nnc1SCC(=O)Nc1ccc(C)cc1	none (no result: NR3A LBD binder, AHR act)
Cc1ccsc1/C=N/Nc1nc2ccccc2[nH]1	none (no result: AHR act)
COc1cccc(C(=O)/C=C/Nc2ccc(NC(C)=O)cc2)c1	none
CC(/C=C/c1ccc(N(C)C)cc1)=N\N=C1\NC(=O)CC(C(=O)Nc2ccccc2)S1 (stereo not drawn)	none
CCOC(=O)[C@]12CCCCC/C=C\1N(Cc1ccc(OC)cc1)C(=O)[C@H]2CC(=O)NCc1ccc(OC)c(OC)c1	none (no result: NR3A LBD binder, AHR act)
COc1ccc(-n2cc(-c3ccccc3)[nH]c2=S)cc1	AHR act 55.1
CC(C)(C)c1ccc(-c2nnc(SCc3ccccc3)n2Cc2ccco2)cc1	none (no result: NR3A LBD binder, AHR act)
Cc1ccc(C(=O)c2coc3c2C(=O)C(=O)c2ccccc2-3)cc1	AHR act 50.0
NS(=O)(=O)c1ccc(NC(=O)/C=C/c2ccccc2[N+](=O)[O-])cc1	none
O=C(N/N=C/c1ccccc1Cl)c1[nH]c2ccc(Br)cc2c1-c1ccccc1	NR3A LBD binder 28.5
Cc1c[nH]c2cccc(-c3ccc4c(c3)OCO4)c12	none (no result: NR3A LBD binder, AHR act)
Cc1ccnc(NC(=O)CCC(=O)N(CC(=O)NCC2CCCO2)Cc2ccc(F)cc2)c1 (stereo not drawn)	NR3A LBD binder 10.8
Cc1cc2c(nc1C)CCCN2S(=O)(=O)c1ccc(C(F)(F)F)cc1	none (no result: NR3A LBD binder, AHR act)
Cc1oc2c(CN(C)C)c(O)ccc2c(=O)c1-c1cscn1	proKLK7 act 20
O=C(Nc1ccc(S(=O)(=O)N2CCOCC2)cc1)c1ccc(F)cc1	NR3A LBD binder 38
Cc1ccnc(NC(=O)/C=C/c2ccccc2[N+](=O)[O-])c1	AHR act 71.6 (no result: NR3A LBD binder)

High-throughput results: PubChem BioAssay, several laboratories
